Measured values taken from PubChem BioAssay (Tox21).
Several values for one entry are separate records, joined by “and”; a condition that tells them apart may be missing. Identical values can stand only once. Records with an inconclusive call do not appear. Values without a mark were called inactive. Activity calls are given as the source filed them. Calls follow the shape of the dose curve; as a rule, active = well fitted curve in the direction sought with a large enough effect in the repeat runs; inconclusive = weak or mixed curves; inactive = no such curve, though single readings can be large; an effect the other way counts as inactive or inconclusive.

Assay: Caspase-3/7 induction in HepG2 cells by small molecules, qHTS assay (AID 1346978); also: nearly all actives have a fitted effect of over 15% in size
Conditions: HepG2 caspase-3/7 activation, Caspase-Glo luminescence, 17 h; series mostly up to 92.4 µM; caspase activation: at the top concentration
How it was run: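 Wild-type HepG2 cells (2,000/well) were settled 5 h at 37 C, 5% CO2, then exposed to compounds in DMSO for 17 h. Caspase-3/7 activity was read by luminescence 30 min after adding Caspase-Glo 3/7 reagent at room temperature.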
% is scaled to controls: 0 for no effect and ±100 for the full control effect; potency is read from the fitted curve at half-maximal effect.

| SMILES | caspase activation | Potency |
| --- | --- | --- |
| CCCCNS(=O)(=O)c1ccc(C)cc1 | 0.0501% | – |
| C#C[C@]1(OC(C)=O)CC[C@H]2[C@@H]3CCC4=C/C(=N/O)CC[C@@H]4[C@H]3CC[C@@]21CC | 11% [at 42.5 µM] | – |
| COC(=O)C1=C(C)NC(C)=C(C(=O)OCCN2CCN(C(c3ccccc3)c3ccccc3)CC2)C1c1cccc([N+](=O)[O-])c1 (stereo unspecified) | -0.788% [at 42.5 µM] | – |
| O=C1CCc2cc(OCCCCc3nnnn3C3CCCCC3)ccc2N1 | -2.59% [at 42.5 µM] | – |
| CCC(C)(CCC(C)C)C(=O)[O][Sn]([CH3])([CH3])[O]C(=O)C(C)(CC)CCC(C)C (stereo unspecified) | -3.64% | – |
| C=CCn1c(=O)n(CC=C)c(=O)n(CC=C)c1=O | -0.462% | – |
| COc1cccc2c1C(=O)c1c(O)c3c(c(O)c1C2=O)C[C@@](O)(C(C)=O)C[C@@H]3O[C@H]1C[C@H](N)[C@H](O)[C@H](C)O1 | – | 1.38 µM (active) and 1.33 µM (active) |
| c1ccc(SSc2ccccc2)cc1 | 0.5% | – |
| COc1ccc2c(c1)c(CC(=O)OC/C=C(\C)CC/C=C(\C)CCC=C(C)C)c(C)n2C(=O)c1ccc(Cl)cc1 | -0.577% [at 42.5 µM] | – |
| Nc1ccc(Oc2ccc(Cl)cc2)cc1 | 0.594% | – |
| CC(C(=O)O)c1ccc2c(c1)[nH]c1ccc(Cl)cc12 (stereo unspecified) | -8.51% [at 42.5 µM] | – |
| C#C[C@]1(OC(C)=O)CC[C@H]2[C@@H]3CCC4=C[C@@H](OC(C)=O)CC[C@@H]4[C@H]3CC[C@@]21C | -4.19% [at 42.5 µM] | – |
| OC12N=C(c3ccccc3)SC1Cc1cc(Cl)ccc12 (stereo unspecified) | -4.9% | – |
| CCN1C(=O)c2ccccc2C1Nc1ccc(OCCN2CCCCC2)cc1 (stereo unspecified) | -0.0066% [at 42.5 µM] | – |
| CCCCCCC1CCCC(=O)O1 (stereo unspecified) | 0.0876% | – |
| CNC(=O)c1ccccc1Sc1ccc2c(/C=C/c3ccccn3)n[nH]c2c1 | -20.9% [at 42.5 µM] | – |
| CCc1oc2ccccc2c1C(=O)c1cc(I)c(O)c(I)c1 | 3.19% [at 42.5 µM] | – |

| SMILES | caspase activation | Potency |
| --- | --- | --- |
| NC(=S)NC(N)=S | 0.461% | – |
| CCO[C@@H]1O[C@H](C(COCc2ccccc2)OCc2ccccc2)[C@H](OCc2ccccc2)[C@H]1O (stereo partly specified) | 0.267% [at 42.5 µM] | – |
| O=C(/C=C/c1ccc(O)c(O)c1)O[C@@H](C(=O)O)[C@@H](OC(=O)/C=C/c1ccc(O)c(O)c1)C(=O)O | -0.563% | – |
| CN1CCN(Cc2cc(-c3ccc4[nH]c(=O)oc4c3)co2)[C@@H](c2ccc(F)cc2)C1 | 4.52% | – |
| O=[N+]([O-])c1ccc(O)cc1C(F)(F)F | -7.88% | – |
| CC(C)(C)CC(C)(C)c1ccc(Nc2ccc(C(C)(C)CC(C)(C)C)cc2)cc1 | 1.74% [at 8.39 µM] | – |
| O=c1c(O)c(-c2ccc(O)cc2O)oc2cc(O)cc(O)c12 | -2.39% | – |
| Cc1ccc(N/N=c2\c(=O)cc/c(=N\Nc3ccc(S(=O)(=O)O)cc3)c2=O)c(C)c1 | -8.15% | – |
| [Cl][Pt-2]([Cl])([Cl])[Cl] | -0.285% | – |
| NC(=O)c1cccc([N+](=O)[O-])c1 | -1.44% | – |
| Cc1ccc(O)c(O)c1 | 0.748% | – |
| Cc1cc(C)c(/C=C2\C(=O)Nc3ccccc32)[nH]1 | 11.7% [at 42.5 µM] | – |
| OC[C@H]1O[C@H](O[C@H]2O[C@H](CO)[C@@H](O)[C@H](O)[C@H]2O)[C@H](O)[C@@H](O)[C@@H]1O | -0.17% | – |
| CN1CCCCC1CCN1c2ccccc2Sc2ccc(S(C)=O)cc21 (stereo unspecified) | 0.402% [at 42.5 µM] | – |
| CCCCCC(C)OC(=O)COc1ccc(Cl)c2cccnc12 (stereo unspecified) | 0.71% | – |
| Cc1cc(C(C)(C)C)c(O)c(C)c1Cn1c(=O)n(Cc2c(C)cc(C(C)(C)C)c(O)c2C)c(=O)n(Cc2c(C)cc(C(C)(C)C)c(O)c2C)c1=O | -1.85% | – |
| O=S(=O)(O)c1ccccc1/C=C/c1ccc(-c2ccc(/C=C/c3ccccc3S(=O)(=O)O)cc2)cc1 | 0.712% | – |

Assay: Caspase-3/7 induction in CHO-K1 cells by small molecules, qHTS cell viability counter screen (AID 1346979); also: nearly all actives have a fitted effect of over 35% in size
Conditions: CellTiter-Fluor fluorescence, 17 h; series mostly up to 92.4 µM; activity change, negative = cytotoxicity: at the top concentration
How it was run: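 Viability readout by fluorescence (CellTiter-Fluor) on wild-type CHO-K1 cells exposed for 16hr at 37C and 5% CO2 to compounds delivered in DMSO; reagent incubated 1hr before reading.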

| SMILES | Potency | activity change, negative = cytotoxicity |
| --- | --- | --- |
| C#CC1(O)CC[C@H]2[C@@H]3CCC4=CCCC[C@@H]4[C@H]3CC[C@@]21C (stereo partly specified) | 61.1 µM (active) and 26.6 µM (active) | – |
| CCCCNS(=O)(=O)c1ccc(C)cc1 | – | 4.43% |
| COC(=O)C1=C(C)NC(C)=C(C(=O)OCCN2CCN(C(c3ccccc3)c3ccccc3)CC2)C1c1cccc([N+](=O)[O-])c1 (stereo unspecified) | 21.1 µM (active) | – |
| C=CCn1c(=O)n(CC=C)c(=O)n(CC=C)c1=O | – | -0.942% |
| COc1cccc2c1C(=O)c1c(O)c3c(c(O)c1C2=O)C[C@@](O)(C(C)=O)C[C@@H]3O[C@H]1C[C@H](N)[C@H](O)[C@H](C)O1 | 21.8 µM (active) and 9.44 µM (active) | – |
| COc1ccc2c(c1)c(CC(=O)OC/C=C(\C)CC/C=C(\C)CCC=C(C)C)c(C)n2C(=O)c1ccc(Cl)cc1 | – | -0.0987% [at 42.5 µM] |
| C#C[C@]1(OC(C)=O)CC[C@H]2[C@@H]3CCC4=C[C@@H](OC(C)=O)CC[C@@H]4[C@H]3CC[C@@]21C | 33.5 µM (active) | – |
| C=CC(=O)Nc1cc2c(Nc3ccc(F)c(Cl)c3)ncnc2cc1OCCCN1CCOCC1 | 5.96 µM (active) | – |
| CCN1C(=O)c2ccccc2C1Nc1ccc(OCCN2CCCCC2)cc1 (stereo unspecified) | – | -1.48% [at 42.5 µM] |
| CCCCCCC1CCCC(=O)O1 (stereo unspecified) | – | 4.36% |
| CNC(=O)c1ccccc1Sc1ccc2c(/C=C/c3ccccn3)n[nH]c2c1 | 26.6 µM (active) | – |
| NC(=S)NC(N)=S | – | -2.22% |
| CCO[C@@H]1O[C@H](C(COCc2ccccc2)OCc2ccccc2)[C@H](OCc2ccccc2)[C@H]1O (stereo partly specified) | 29.8 µM (active) | – |
| CN1CCN(Cc2cc(-c3ccc4[nH]c(=O)oc4c3)co2)[C@@H](c2ccc(F)cc2)C1 | 58.8 µM (active) | – |
| O=[N+]([O-])c1ccc(O)cc1C(F)(F)F | 24.3 µM (active) | – |
| CC(C)(C)CC(C)(C)c1ccc(Nc2ccc(C(C)(C)CC(C)(C)C)cc2)cc1 | – | 5.88% [at 8.39 µM] |
| Cc1ccc(N/N=c2\c(=O)cc/c(=N\Nc3ccc(S(=O)(=O)O)cc3)c2=O)c(C)c1 | 27.3 µM (active) | – |
| NC(=O)c1cccc([N+](=O)[O-])c1 | – | -0.0624% |
| Cc1ccc(O)c(O)c1 | 52.9 µM (active) | – |
| Cc1cc(C)c(/C=C2\C(=O)Nc3ccccc32)[nH]1 | – | -1.76% [at 42.5 µM] |
| OC[C@H]1O[C@H](O[C@H]2O[C@H](CO)[C@@H](O)[C@H](O)[C@H]2O)[C@H](O)[C@@H](O)[C@@H]1O | – | 4.05% |
| Cc1cc(C(C)(C)C)c(O)c(C)c1Cn1c(=O)n(Cc2c(C)cc(C(C)(C)C)c(O)c2C)c(=O)n(Cc2c(C)cc(C(C)(C)C)c(O)c2C)c1=O | 27.3 µM (active) | – |
